Screening data as filed in PubChem.
Most compounds without a hit are left out; they make up all but 7.3% or so of the library.
NPC1 prom act = activates the NPC1 promoter. Huh7 NPC1 promoter luciferase reporter, 24 h. Potency, µM (series often up to 9.22 µM), without a hit: top-dose activation, actives largely listed as activators. actives 2.4% (n = 320,000). AID 485313; also: % of control where 0% means no effect; nearly all actives have a fitted effect of over 60% in size
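In 1536-well qHTS, Huh7 cells harboring an NPC1 promoter–luciferase construct received compound for 24 h; activation was quantified by luminescence following luciferase reagent addition.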
ELG1 genotoxic = induces genotoxicity in HEK293T cells with luciferase-tagged ELG1 | AID 504466 | HEK293T ELG1-luciferase reporter, luminescence, 16 h | Potency, µM (titrated, usually from 46 µM), without a hit: at the top dose activity change, positive = activation, most hits filed as activators | actives 1.3% (n = 330,000); also: % of control where 0% means no effect; nearly all actives have a fitted effect of over 60% in size
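Genotoxicity was scored as increased ELG1-luciferase reporter signal, measured by ONE-Glo luminescence (30 min, room temperature). Compound or vehicle exposure of the HEK293T reporter cells lasted 16 hr at 37°C.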
FLuc modulator = inhibits or activates purified firefly luciferase, miR-21 counter-screen; P08659; purified FLuc, Km substrates, luminescence inhibition; Potency, µM (doses to about 57.5 µM), without a hit: at the highest dose activity change, negative = inhibition, usual class: inhibitors; actives 6.9% (n = 360,000);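 also: plate controls were vehicle for no effect and reference inhibitor for full effect; nearly all actives have a fitted effect of over 55% in size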
Target sequence (P08659 whole entry, looked up): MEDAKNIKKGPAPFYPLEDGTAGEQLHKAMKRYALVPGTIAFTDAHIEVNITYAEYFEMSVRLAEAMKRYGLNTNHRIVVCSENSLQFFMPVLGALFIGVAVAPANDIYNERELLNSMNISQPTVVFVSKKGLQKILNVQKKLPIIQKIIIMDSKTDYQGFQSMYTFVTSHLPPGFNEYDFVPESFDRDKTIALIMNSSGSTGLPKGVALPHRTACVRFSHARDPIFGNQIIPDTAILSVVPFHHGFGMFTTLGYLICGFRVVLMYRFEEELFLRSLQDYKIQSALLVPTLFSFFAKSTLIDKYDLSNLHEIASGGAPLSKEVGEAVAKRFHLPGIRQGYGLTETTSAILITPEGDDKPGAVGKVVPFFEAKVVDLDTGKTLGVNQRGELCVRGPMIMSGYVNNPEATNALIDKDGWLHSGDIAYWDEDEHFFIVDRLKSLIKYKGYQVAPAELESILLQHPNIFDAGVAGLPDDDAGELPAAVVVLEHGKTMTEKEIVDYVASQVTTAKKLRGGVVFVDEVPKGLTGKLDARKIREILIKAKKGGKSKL
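Biochemical qHTS of compounds, final roughly 60 µM downward over six points, against 10 nM purified firefly luciferase using Km concentrations of substrates (10 uM D-luciferin, 10 uM ATP) in Tris acetate pH 7.5 buffer; luminescence output.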
SMN2 splice enh = increases expression of the SMN2 splice variant. HEK293 SMN2-luciferase splicing reporter, luminescence, 30-36 h. Potency, µM (top dose mostly 46.1 µM), for the others: at the top dose activity change, positive = activation, most hits filed as activators. actives 2.8% (n = 210,000); also: % of control where 0% means no effect; nearly all actives have a fitted effect of over 55% in size
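HEK293 cells carry an SMN2 minigene-luciferase reporter in which exon 7 inclusion puts luciferase in frame. Cells were seeded at 2000 cells/well, attached for 10-12 hours, then exposed to compounds for 30-36 hours at 37C before ONE-Glo luminescence.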
Rab9 promoter act = activators of Rab9 promoter; Huh7 Rab9 promoter-luciferase reporter, luminescence, 24 h; Potency, µM (titrated, usually from 9.22 µM), inactives show at the top dose activation, negative = inhibition, hits mostly activators; actives 2.8% (n = 320,000); also: % of control where 0% means no effect; nearly all actives have a fitted effect of over 60% in size
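Quantitative HTS format; Huh7 Rab9-luciferase reporter cells (1500/well) receive compound 2 h post-plating, incubate 24 h at 37 °C, then get luciferase reagent for 10 min before luminescence reading.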
Luc counter = blocks Kinase-Glo luciferase, a counter-screen artifact; Q27757; actives 0.28% (n = 200,000); Kinase-Glo luciferase, ATP luminescence, 8 min; Potency, µM (doses to about 38.3 µM), for inactives: at the top dose activity change, negative = inhibition, actives largely listed as inhibitors; also: % is scaled to controls: 0 for no effect and ±100 for the full control effect; nearly all actives have a fitted effect of over 60% in size
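Recombinant Kinase-Glo luciferase, 10 uM ATP (linear range), luciferin; imidazole pH 7.2 / KCl / MgCl2 / Tween / BSA buffer; 8 min RT; luminescence.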
The depositor's hits bear a star; ? = inconclusive; · = no result given; [ ] = another dose, or the depositor's remark. Calls follow the shape of the dose curve; as a rule, active = well fitted curve in the direction sought with a large enough effect; inconclusive = small, poorly fitted or top-dose-only effect, or another doubt; inactive = no such curve, though single readings can be large; an effect the other way counts as inactive or inconclusive. Potency is read from the fitted curve at half-maximal effect.

SMILES	NPC1 prom act	ELG1 genotoxic	FLuc modulator	SMN2 splice enh	Rab9 promoter act	Luc counter
Cc1ccc(NC(=O)/C=C2\NC(=O)CS2)cc1	3.5µM*	23µM*	7.6µM*	·	3.2µM*	·
CCOC(=O)CSc1ncnc2c1nnn2-c1ccc(F)cc1	0%	6%	15µM*	-15%	3%	0%
CCc1ccc(/C=C2/SC(=S)N(CCC(=O)NCCCN3CCOCC3)C2=O)cc1	10%	13%	5.4µM*	·	-7%	·
O=C(NC12CC3CC(CC(C3)C1)C2)c1ccc(-c2ccccc2Cl)o1	1.1µM*	?	1.9µM*	8%	2µM*	-4%
COc1ccc(-n2nc(C(=O)N3CCN(c4ccc(F)cc4)CC3)c3ccccc3c2=O)c(OC)c1	9%	-7%	6%	-5%	1%	4%
CSc1nsc(SCC(=O)Nc2ccc(NC(C)=O)cc2)n1	2%	3%	-10%	·	-4%	·
NCCSCc1ccccc1Cl	·	·	·	-28%[9.22 µM]	·	-3%[7.66 µM]
Cc1ccc(S(=O)(=O)CC(=O)c2ccc3c(c2)OCCO3)cc1	?	0%	13µM*	·	?	·
O=C(/C=C/c1cccs1)Nc1cccnc1	?	?	5.4µM*	18µM*	2.8µM*	?
CC(C)(C)C(=O)Oc1ccc2cc(-c3ccc4ccccc4n3)c(=O)oc2c1	?	?	-12%	14µM*	?	2%
CCc1ccc(N2CCn3c2nc2c3c(=O)n(C/C=C/c3ccccc3)c(=O)n2C)cc1	·	·	3%	·	·	·
Cc1ccccc1C(=O)Nc1ccccc1OCc1cc(=O)n2ccccc2n1	·	·	-10%	·	·	·
COc1ccc(S(=O)(=O)NCCc2cn3ccsc3n2)cc1OC	·	·	-2%	·	·	·
C=CCC1(CC=C)CCCN1C(=O)C1CCC(=O)N(CCc2ccccc2)C1 (centres undefined)	4µM*	?	11µM*	·	2.8µM*	·
CCC(C)NC(=O)C1CCN(C(=O)c2cc3sccc3n2Cc2ccc(Cl)cc2)CC1 (centres undefined)	·	·	4%	-49%	·	·
COC(=O)CNC(=O)CCc1nnc(C2(c3ccc(Cl)cc3)CCC2)o1	8%	?	?	·	18%	-1%
O=C(O)/C=C/C(=O)Nc1ccc2c(c1)C(=O)c1ccccc1C2=O	5%	9%	17µM*	·	13%	·
O=C(Nc1ccc(F)c(Cl)c1)c1cc(-c2ccco2)on1	-3%	5%	?	·	2%	·
CC(C)(C)C1CCC(=NNc2nc3ccccc3[nH]2)CC1 (centres undefined)	2%	0%	13µM*	29%	17%	-20%
O=C(/C=C/c1ccc(O)cc1)c1ccccc1O	·	·	·	-115%	·	4.5µM*
CN(C)C(=O)c1ccc(NC(=O)CSc2nnc(-c3ccc4c(c3)OCO4)o2)cc1	7%	7%	1%	·	0%	·
O=C(O)C(Sc1ccc(Cl)cc1)Sc1ccc(Cl)cc1	·	·	·	-9%[9.22 µM]	·	-11%[7.66 µM]
CCOC(=O)c1c(NC(=O)c2ccco2)sc2c1CCCCC2	9%	-1%	17µM*	26%	-7%	4%
COc1ccc(C(=O)Nc2nc3ccccc3s2)cc1	0.63µM*	-5%	0.24µM*	·	0.28µM*	·
Cc1nc2nc(CSc3ccc(Cl)cc3)cc(=O)n2[nH]1	0%	-1%	?	16%	-3%	0%
SMILES	NPC1 prom act	ELG1 genotoxic	FLuc modulator	SMN2 splice enh	Rab9 promoter act	Luc counter
CCc1nn2c(-c3ccco3)ccnc2c1-c1ccc(F)cc1	·	·	11µM*	-4%	·	·
Cc1ccccc1-c1nc(-c2ccc(NC(=O)c3ccc(Br)o3)cc2)no1	?	?	?	3%	?	0%
COC(=O)c1scc(-c2ccc(C)cc2)c1S(=O)(=O)N1CCN(c2cccc(OC)c2)CC1	·	·	5%	·	·	·
O=C(CCC1N=C2c3ccccc3N=C(SCc3ccc(F)cc3)N2C1=O)NCc1ccc(F)cc1 (centres undefined)	·	·	1%	·	·	·
Cc1nc(NC(=O)c2cccc(-c3cc4ccccc4oc3=O)c2)ccc1Br	?	9%	-20%	?	?	-1%
Cc1cccc(NC(=O)CSc2nc3ccccc3nc2N2CCCCC2)c1C	·	·	0%	-2%	·	·
O=C(Nc1ccc(F)cc1Cl)C1Cc2ccccc2N1C(=O)c1ccccc1 (centres undefined)	·	·	-5%	·	·	·
COc1cc(OC)c(OC)cc1/C=N/NC(=O)c1cc(-c2cccn2C)n[nH]1	5%	0%	-16%	2%	0%	0%
CC1=NN(c2ccccc2)C(=O)/C1=C\c1cn(-c2ccccc2)nc1C	-4%	2%	?	5%	-3%	3%
COc1cccc(/C=C(\C#N)c2nc3ccc(C)cc3[nH]2)c1	·	·	3.4µM*	24%	·	·
Cc1cc(C)cc(OC(=O)c2snnc2C)c1	·	·	-11%	·	·	·
CCn1ccc(C(=O)Nc2ccccc2Cl)n1	2µM*	8.2µM*	11µM*	·	1.6µM*	-12%
COc1cccc(N=Nc2c(C)[nH]n(-c3ccccc3)c2=O)c1	?	?	11µM*	·	?	·
O=C(/C=C/c1ccco1)NCc1ccc2c(c1)OCO2	4%	0%	?	12%	-1%	1%
O=C(CCN1C(=O)c2ccccc2S1(=O)=O)Nc1ccc2c(c1)OCCO2	22%	-4%	?	-10%	10%	-5%
O=C(COC(=O)c1ccccc1Br)Nc1ccc(F)cc1	-2%	?	19µM*	11%	7%	-1%
COc1ccc(NC(=O)Cn2c(SCc3ccc(C)cc3)nc3cccnc32)c(OC)c1	·	·	1.9µM*	·	·	·
CNC(=O)c1cc2c(ccc3ccccc32)o1	?	?	19µM*	29%	?	0%
CC(=O)NCCc1nc2cc(NC(=O)c3cccc([N+](=O)[O-])c3)ccc2n1C	2.8µM*	?	?	·	2.8µM*	·
Cc1ccc(Nc2nc(CSc3nnc(-c4ccncc4)n3C)cs2)cc1	3.2µM*	?	0.6µM*	·	1.3µM*	·
O=C(/C=C/Nc1ccc(Br)cc1F)c1ccco1	1.1µM*	0.33µM*	0.24µM*	1.1µM*	0.71µM*	13µM*
